HSF1 activator: increases HSF-1 driven luciferase reporter signal | NIH3T3-HGL HSF-1 luciferase reporter, MG132, 8 h; 100% = twice DMSO control signal | activation, % at 9 µM | 300,000 compounds, 1.7% hits | AID 504408;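 active means mean replicate activation of at least 50% with a set share of replicates each reaching 50%; inconclusive means only one of those two conditions met; inactive means mean below 50% and too few replicates reaching it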;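 further: 0% = median of the neutral control wells and 100% = twice that signal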
MITF TRPM1 HTS: activators of MITF-driven TRPM1 promoter activity in SK-MEL-5 cells | activation, % at 12.5 µM | SK-MEL-5 TRPM1-promoter luciferase, 24 h; % of positive control, neutral wells = 0 | 300,000 compounds, 0.75% hits | AID 588334;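 active means mean activation of at least 80% with every replicate also reaching 80%; inconclusive means mean reaches 80% but some replicate falls short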;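 further: 0% = neutral control wells and 100% = parthenolide positive control wells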
HSF1 inhib: HSF1 inhibition. activity change, negative = inhibition, % at 7.5 µM (by protocol). 300,000 compounds, 0.77% hits. NIH3T3-HGL HSE-luciferase, MG132-induced, luminescence 8 h; hits give low values;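 active means more than half of replicate wells show activity change below -50%, luminescence cut by over half; inconclusive means some wells, but at most half, below -50%; inactive means no replicate well below -50%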;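 further: luciferase reports HSF-1 transcriptional activity via heat shock element; 0% = median of DMSO wells and -100% = zero luminescence signal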
Wnt act: Wnt/beta-catenin pathway activation | 300,000 compounds, 1.2% hits | Wnt/beta-catenin reporter cell assay, activator, plate reader | activation, % at 9.35 µM; in the data active means activation above about 30%, passing the limit was not always enough; inconclusive means no clear call, values can overlap the other calls;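 further: 0% = neutral control wells and 100% = positive control wells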
esBAF inh: inhibitors of esBAF chromatin remodeling in mouse ES cells. Bmi1-luciferase knock-in reporter, 24 h; 100% = twice the neutral-well signal. reporter increase, % at 12.5 µM. 350,000 compounds, 2% hits; in the data active means activation above about 40%; inconclusive means no clear call, values can overlap the other calls;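 further: 0% = median of the plate's neutral control wells and 100% = double that signal; a rise in the Bmi1 reporter signal indicates esBAF inhibition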
* hit, by the source's call; ? = inconclusive; / = not tested or not shown. Compounds with a hit are over-represented: about 3.8% of the library has one in this group of screens.

SMILES | HSF1 activator | MITF TRPM1 HTS | HSF1 inhib | Wnt act | esBAF inh
Nc1[nH]c(N=NC(=O)c2ccccc2O)c2ccccc12 | 28.0 | 17.4 | 12.9 | 70.8* | /
Cc1ccc(C#N)c(SCc2cc3c(cc2Cl)OCO3)n1 | -0.8 | 18.7 | 9.2 | -3.7 | 1.0
C[C@H]1CN([C@@H](C)CO)C(=O)Cc2cc(NC(=O)C3CCCCC3)ccc2O[C@@H]1CN(C)C(=O)NC1CCCCC1 | / | / | / | / | 2.4
CCOC(=O)C1=C(C)Nc2ncnn2C1c1ccc2c(c1)OCO2 (stereo unspecified) | 51.0* | -2.4 | 32.4 | -1.6 | 5.1
CCOCCn1c(COc2ccc(C)cc2)nc2ccccc21 | 75.9* | 41.8 | 47.3 | 28.1 | /
Fc1ccc(-c2ccc3nccn3c2)cc1Cl | / | / | / | -0.5 | 9.4
CCC(=O)n1nc(-c2ccc(OC)cc2)nc1SC | 10.9 | 30.1 | 3.3 | / | 43.4*
CN1CCCCN2[C@H](CO)[C@@H](c3ccc(C#Cc4ccccc4F)cc3)[C@H]2C1 | / | / | / | / | 1.8
CC1(C)CC(=O)C=C(c2ccc(-c3ccc(S(C)(=O)=O)cc3)cc2)C1=O | / | / | / | -0.8 | 65.3*
O=C(C[C@@H]1C[C@@H]2c3cc(NC(=O)CC4CC4)ccc3O[C@@H]2[C@H](CO)O1)NCc1ccc2c(c1)OCO2 | / | / | / | / | -5.8
O=[N+]([O-])c1ccc(N/N=C/c2cn(-c3ccccc3)nc2-c2ccccc2)cc1 | 63.5* | 32.9 | 29.3 | / | 4.0
COc1cccc2sc3ccc(C#CC4(O)CCCCC4)cc3c(=O)c12 | -21.8 | 106.6* | -4.1 | 19.9 | 23.1
CCOC(=O)c1ccc2[nH]c3ccccc3c2c1 | 46.8 | 47.6 | 20.6 | 0.0 | 62.0*
O=c1c2ccccc2nc(-c2ccco2)n1Cc1ccccc1 | 39.7 | 96.3* | 37.0 | / | 51.7*
C[C@@H]1CN([C@H](C)CO)C(=O)Cc2cc(NC(=O)Cn3cnnn3)ccc2O[C@H]1CN(C)CC1CC1 | / | / | / | / | -0.6
Cc1cc2ncc(-c3ccc(Cl)cc3)c(N)n2n1 | 36.2 | ? | 14.3 | 12.5 | 62.0*
O=C1c2ccccc2C(=O)N1OS(=O)(=O)c1ccc(F)cc1 | 7.4 | -45.2 | -4.0 | -1.3 | 0.9
Cc1noc(C)c1NC(=O)N(C)C[C@H]1Oc2ccc(NC(=O)Nc3ccc(C(F)(F)F)cc3)cc2C(=O)N([C@@H](C)CO)C[C@@H]1C | / | / | / | / | 1.0
O=[N+]([O-])c1ccccc1COc1ccc(Cl)c2cccnc12 | 43.8 | 5.8 | 11.4 | 40.7* | -41.8
C[C@H](CO)N1C[C@H](C)[C@H](CN(C)C(=O)Nc2ccc(C(F)(F)F)cc2)Oc2ncc(-c3ccc(C#N)cc3)cc2C1=O | / | / | / | / | -28.2
Cc1ccc(C(=O)Nc2ccnc(-c3cccnc3)n2)cc1 | 43.6 | 33.1 | 26.1 | 0.3 | /
COc1cc(C(=O)Nc2ccc(N(C)C)cc2)cc(OC)c1OC | 29.2 | 51.1 | 20.5 | / | 70.5*
Cc1nc(NC(=O)c2ccccc2)nc2cc3c(cc12)OCO3 | -1.3 | 29.3 | 9.1 | 14.8 | 49.4*
C[C@H]1CCCCO[C@H](CN(C)CC2CC2)[C@@H](C)CN([C@@H](C)CO)C(=O)c2cc(NS(=O)(=O)c3ccc(F)cc3)ccc2O1 | / | / | / | / | 1.5
C[C@@H]1CN([C@H](C)CO)C(=O)c2cc(NC(=O)CCC(F)(F)F)ccc2O[C@@H](C)CCCCO[C@H]1CN(C)Cc1ccncc1 | / | / | / | / | -6.6
SMILES | HSF1 activator | MITF TRPM1 HTS | HSF1 inhib | Wnt act | esBAF inh
COCC(=O)N1C[C@@H](C)[C@H](OC)CN(C)C(=O)c2ccc(NC(=O)c3ccccc3)cc2OC[C@@H]1C | / | / | / | / | -2.0
Cc1cccc(N2CCN(C(=O)c3ccc4nc(N5CCCCC5)sc4c3)CC2)c1C | -41.7 | 34.9 | -25.2 | 10.9 | 61.2*
Cc1ccc(C(=O)Nc2ccc(Cl)cc2C)c(Cl)c1 | 67.1* | 75.7 | 49.1 | 15.7 | 26.2
COCC(=O)N(C)C[C@@H]1Oc2ncc(-c3ccccc3F)cc2C(=O)N([C@H](C)CO)C[C@@H]1C | / | / | / | / | -3.1
O=C(CC1(O)C(=O)Nc2ccc(Br)cc21)c1ccc2c(c1)OCO2 (stereo unspecified) | 57.4* | / | 8.4 | 9.0 | 2.6
COc1ccc(-c2cn3c(C)c(C(=O)NCCN4CCOCC4)sc3n2)cc1 | -4.1 | / | -6.2 | / | 55.6*
CC(C#N)On1c(SC(C)C#N)nc2ccccc2c1=O (stereo unspecified) | 12.9 | -20.4 | -1.5 | -2.4 | 1.1
O=C(Nc1cccc(-c2csc(Nc3cccc(C(F)(F)F)c3)n2)c1)c1ccccc1 | -12.7 | -9.3 | -5.4 | 0.2 | -2.5
c1ccc2c(Nc3nc(-c4ccncc4)nc4ccccc34)cccc2c1 | -90.0 | / | -86.8* | 3.7 | /
COC(=O)C[C@H]1C[C@@H]2c3cc(NC(=O)Nc4ccc(C(F)(F)F)cc4)ccc3O[C@@H]2[C@H](CO)O1 | / | / | / | / | -7.4
O=C(Nc1nc2ccccc2[nH]1)c1ccccc1F | -73.1 | -86.2 | -74.6* | -0.9 | -80.0

Compound activity as filed in PubChem BioAssay.
